According to the supplement of paper PMC11732987, “Enantioselective OTUD7B fragment discovery through chemoproteomics screening and high-throughput optimisation” (Communications Chemistry, 2025):

Assays:
Assay in all cases: log2 ratio of Biotin-Ahx-Ub-VS probe labelling (fragment/DMSO); higher = less target engagement (more negative = stronger competition), active = hit call of the paper (q ≤ 0.05, log2 ratio ≤ -1)
Conditions in all cases: compound concentration: 200 uM; treatment time: 3 h
ALG13 = target: T1, ALG13 (UniProt Q9NP73)
T1 sequence (whole entry): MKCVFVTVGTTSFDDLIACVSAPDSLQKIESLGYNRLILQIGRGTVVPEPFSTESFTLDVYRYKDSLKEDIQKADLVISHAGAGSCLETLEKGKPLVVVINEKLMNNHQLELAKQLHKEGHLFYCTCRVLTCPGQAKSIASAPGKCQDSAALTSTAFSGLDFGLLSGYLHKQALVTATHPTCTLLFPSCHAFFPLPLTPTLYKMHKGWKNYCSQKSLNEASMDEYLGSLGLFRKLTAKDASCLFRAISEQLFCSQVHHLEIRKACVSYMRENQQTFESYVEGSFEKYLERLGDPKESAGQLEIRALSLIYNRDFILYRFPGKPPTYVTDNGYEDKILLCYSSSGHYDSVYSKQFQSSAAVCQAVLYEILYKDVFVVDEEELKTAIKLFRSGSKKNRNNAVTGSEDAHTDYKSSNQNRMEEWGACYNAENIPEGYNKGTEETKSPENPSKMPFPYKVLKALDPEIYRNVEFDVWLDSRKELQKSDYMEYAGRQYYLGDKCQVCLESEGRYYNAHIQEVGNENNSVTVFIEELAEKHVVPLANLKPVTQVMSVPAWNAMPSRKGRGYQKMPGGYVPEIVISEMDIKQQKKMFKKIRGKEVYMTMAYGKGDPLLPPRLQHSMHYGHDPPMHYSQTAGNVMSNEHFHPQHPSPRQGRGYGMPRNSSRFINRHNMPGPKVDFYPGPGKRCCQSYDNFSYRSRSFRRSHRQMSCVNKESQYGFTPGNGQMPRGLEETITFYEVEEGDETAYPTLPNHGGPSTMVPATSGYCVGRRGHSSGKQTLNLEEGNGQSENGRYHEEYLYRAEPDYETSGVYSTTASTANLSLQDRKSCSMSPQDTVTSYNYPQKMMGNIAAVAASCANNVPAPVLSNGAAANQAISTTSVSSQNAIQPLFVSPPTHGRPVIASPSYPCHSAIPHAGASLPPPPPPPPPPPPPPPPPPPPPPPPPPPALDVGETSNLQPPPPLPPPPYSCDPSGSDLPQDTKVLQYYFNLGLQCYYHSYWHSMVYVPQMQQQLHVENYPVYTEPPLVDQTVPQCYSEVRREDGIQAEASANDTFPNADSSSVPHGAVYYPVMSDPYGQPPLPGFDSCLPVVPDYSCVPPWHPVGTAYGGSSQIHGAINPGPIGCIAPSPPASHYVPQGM
Procedure, shortened: (§1)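 Fragment (200 µM) or vehicle was incubated for 3 h with triplicate HEK293T lysate samples of 495 µg, which were then treated with Biotin-Ahx-Ub-VS at 0.5 µM final for 1 h. Labelled DUBs were enriched on NeutrAvidin, digested with LysC and trypsin, and analysed by diaPASEF LC-MS/MS. Values are average log2 fragment/vehicle ratios from an unpaired t-test on global-median-normalised Spectronaut label-free quantities, using proteins with ≥2 unique peptides.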

ATXN3 = ATXN3 (UniProt P54252)
Sequence of ATXN3 (P54252 whole entry): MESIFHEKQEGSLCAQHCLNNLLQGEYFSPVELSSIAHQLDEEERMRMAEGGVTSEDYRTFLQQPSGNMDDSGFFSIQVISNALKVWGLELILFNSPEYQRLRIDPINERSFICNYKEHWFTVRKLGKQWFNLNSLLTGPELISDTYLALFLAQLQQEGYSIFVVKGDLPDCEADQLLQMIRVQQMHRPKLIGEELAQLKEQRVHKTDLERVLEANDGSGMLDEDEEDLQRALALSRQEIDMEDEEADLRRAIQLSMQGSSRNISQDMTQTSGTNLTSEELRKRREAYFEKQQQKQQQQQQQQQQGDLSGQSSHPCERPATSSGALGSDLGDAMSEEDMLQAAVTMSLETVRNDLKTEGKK
Procedure, shortened: as §1

BAP1 = target: T2, BAP1 (UniProt Q92560)
T2 sequence (whole entry): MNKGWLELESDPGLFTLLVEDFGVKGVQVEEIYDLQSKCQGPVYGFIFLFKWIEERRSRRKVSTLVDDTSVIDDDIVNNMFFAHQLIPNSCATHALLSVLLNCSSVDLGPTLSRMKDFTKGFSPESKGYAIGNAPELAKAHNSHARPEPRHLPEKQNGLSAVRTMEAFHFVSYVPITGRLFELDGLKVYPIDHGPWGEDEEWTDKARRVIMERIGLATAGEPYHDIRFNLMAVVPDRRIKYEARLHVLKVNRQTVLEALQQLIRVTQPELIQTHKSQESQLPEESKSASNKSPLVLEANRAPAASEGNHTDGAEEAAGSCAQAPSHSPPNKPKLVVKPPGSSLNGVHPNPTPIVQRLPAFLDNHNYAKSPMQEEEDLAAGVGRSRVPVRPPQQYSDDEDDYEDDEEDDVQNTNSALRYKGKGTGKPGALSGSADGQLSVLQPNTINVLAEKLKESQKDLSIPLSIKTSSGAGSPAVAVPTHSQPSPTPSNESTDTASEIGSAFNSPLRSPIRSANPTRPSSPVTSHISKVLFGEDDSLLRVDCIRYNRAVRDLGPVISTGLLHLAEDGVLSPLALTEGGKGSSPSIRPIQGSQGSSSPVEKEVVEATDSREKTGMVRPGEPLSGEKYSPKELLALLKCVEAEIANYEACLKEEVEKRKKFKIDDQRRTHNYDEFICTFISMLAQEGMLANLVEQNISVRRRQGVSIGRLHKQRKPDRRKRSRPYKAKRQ
Procedure, shortened: as §1

EIF3F = EIF3F (UniProt O00303)
Sequence of EIF3F (O00303 whole entry): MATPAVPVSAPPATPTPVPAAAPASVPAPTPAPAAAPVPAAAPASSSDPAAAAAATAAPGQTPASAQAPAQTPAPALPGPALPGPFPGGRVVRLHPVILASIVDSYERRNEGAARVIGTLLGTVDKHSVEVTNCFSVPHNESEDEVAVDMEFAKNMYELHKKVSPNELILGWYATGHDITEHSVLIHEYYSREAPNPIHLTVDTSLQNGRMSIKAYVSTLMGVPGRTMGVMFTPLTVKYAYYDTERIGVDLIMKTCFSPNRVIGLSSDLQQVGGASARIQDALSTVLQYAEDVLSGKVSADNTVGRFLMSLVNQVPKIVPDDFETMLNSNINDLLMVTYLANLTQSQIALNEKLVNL
Procedure, shortened: as §1

EIF3H = EIF3H (UniProt O15372)
Sequence of EIF3H (O15372 whole entry): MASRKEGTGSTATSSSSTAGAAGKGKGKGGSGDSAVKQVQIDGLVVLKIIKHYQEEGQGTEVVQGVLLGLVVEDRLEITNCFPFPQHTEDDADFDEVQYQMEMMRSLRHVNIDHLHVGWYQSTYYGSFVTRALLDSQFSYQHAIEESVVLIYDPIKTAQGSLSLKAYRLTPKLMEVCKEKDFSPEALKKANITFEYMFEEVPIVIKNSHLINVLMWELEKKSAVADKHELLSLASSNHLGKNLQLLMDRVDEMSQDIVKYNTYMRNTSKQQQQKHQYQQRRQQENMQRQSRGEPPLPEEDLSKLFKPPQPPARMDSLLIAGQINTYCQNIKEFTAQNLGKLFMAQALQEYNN
Procedure, shortened: as §1

FAM105A = target: T3, FAM105A (UniProt Q9NUU6)
T3 sequence (whole entry): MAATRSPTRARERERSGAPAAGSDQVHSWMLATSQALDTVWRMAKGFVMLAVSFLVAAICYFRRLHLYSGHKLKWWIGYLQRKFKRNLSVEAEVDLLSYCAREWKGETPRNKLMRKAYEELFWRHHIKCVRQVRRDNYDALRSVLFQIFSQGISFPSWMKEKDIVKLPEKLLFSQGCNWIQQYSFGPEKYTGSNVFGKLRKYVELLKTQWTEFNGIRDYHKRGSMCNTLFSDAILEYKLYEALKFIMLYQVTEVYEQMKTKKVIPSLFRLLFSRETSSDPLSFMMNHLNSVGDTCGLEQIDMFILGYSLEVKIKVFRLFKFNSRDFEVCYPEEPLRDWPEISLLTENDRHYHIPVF
Procedure, shortened: as §1

OTUB1 = OTUB1 (UniProt Q96FW1)
Sequence of OTUB1 (Q96FW1 whole entry): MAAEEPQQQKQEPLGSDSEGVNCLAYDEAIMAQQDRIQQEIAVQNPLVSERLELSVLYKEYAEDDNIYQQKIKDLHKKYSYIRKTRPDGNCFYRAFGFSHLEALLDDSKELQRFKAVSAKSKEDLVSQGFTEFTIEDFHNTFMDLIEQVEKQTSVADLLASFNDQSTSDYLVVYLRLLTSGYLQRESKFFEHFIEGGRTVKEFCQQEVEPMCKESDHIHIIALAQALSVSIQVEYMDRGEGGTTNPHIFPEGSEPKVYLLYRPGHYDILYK
Procedure, shortened: as §1

OTUD4 = target: T4, OTUD4 (UniProt Q01804)
T4 sequence (whole entry): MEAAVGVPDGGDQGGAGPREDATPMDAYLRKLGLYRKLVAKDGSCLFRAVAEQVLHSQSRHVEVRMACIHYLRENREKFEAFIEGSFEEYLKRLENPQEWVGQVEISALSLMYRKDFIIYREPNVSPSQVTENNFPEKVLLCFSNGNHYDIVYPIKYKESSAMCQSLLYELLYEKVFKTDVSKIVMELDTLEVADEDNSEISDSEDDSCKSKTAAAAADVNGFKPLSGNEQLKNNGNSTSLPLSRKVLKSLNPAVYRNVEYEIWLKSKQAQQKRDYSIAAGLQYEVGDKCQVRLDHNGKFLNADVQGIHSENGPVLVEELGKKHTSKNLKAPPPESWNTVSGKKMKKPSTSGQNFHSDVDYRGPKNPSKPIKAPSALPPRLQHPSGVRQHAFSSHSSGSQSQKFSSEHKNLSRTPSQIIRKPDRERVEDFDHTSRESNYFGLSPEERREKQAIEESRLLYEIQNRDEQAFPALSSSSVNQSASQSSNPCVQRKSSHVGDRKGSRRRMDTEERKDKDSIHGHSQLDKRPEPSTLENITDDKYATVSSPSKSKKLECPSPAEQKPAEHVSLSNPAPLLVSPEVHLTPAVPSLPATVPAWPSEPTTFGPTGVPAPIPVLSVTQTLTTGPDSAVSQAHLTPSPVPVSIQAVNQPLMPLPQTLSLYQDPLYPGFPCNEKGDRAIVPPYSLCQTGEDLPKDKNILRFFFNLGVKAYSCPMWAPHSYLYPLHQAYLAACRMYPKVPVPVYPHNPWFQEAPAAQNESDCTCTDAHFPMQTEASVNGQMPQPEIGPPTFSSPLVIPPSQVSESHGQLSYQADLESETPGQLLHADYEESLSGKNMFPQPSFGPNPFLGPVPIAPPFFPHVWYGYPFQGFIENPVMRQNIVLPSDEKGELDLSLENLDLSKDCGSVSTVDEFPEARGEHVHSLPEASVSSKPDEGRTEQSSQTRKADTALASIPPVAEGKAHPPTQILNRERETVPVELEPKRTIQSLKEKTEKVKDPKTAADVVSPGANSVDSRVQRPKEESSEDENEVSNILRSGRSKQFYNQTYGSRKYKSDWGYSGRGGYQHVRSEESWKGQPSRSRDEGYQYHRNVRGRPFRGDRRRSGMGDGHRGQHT
Procedure, shortened: as §1

OTUD5 = target: T5, OTUD5 (UniProt Q96G74)
T5 sequence (whole entry): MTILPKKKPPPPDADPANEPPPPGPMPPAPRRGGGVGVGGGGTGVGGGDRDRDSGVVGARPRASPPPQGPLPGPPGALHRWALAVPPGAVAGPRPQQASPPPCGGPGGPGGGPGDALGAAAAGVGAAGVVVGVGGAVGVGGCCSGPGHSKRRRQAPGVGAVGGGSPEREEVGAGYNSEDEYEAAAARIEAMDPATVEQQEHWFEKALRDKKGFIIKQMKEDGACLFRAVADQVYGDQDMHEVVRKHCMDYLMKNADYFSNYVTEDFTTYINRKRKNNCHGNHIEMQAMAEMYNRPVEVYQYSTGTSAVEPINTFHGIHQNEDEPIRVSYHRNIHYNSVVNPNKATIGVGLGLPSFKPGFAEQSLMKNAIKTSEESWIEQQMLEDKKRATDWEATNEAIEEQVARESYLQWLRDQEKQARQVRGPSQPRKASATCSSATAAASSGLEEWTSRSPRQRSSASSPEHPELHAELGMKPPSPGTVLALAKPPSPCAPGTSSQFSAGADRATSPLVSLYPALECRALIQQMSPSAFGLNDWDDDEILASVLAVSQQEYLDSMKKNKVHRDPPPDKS
Procedure, shortened: as §1

Measured: log2 ratio of Biotin-Ahx-Ub-VS probe labelling

O=C(CCl)NCCc1ccc(F)cc1
active: BAP1 -1.07
inactive: ALG13 -0.037 | ATXN3 -0.166 | EIF3F 0.0338 | EIF3H 0.194 | FAM105A -0.364 | OTUB1 -0.291 | OTUD4 -0.143 | OTUD5 -0.544
